Data reported in PubChem BioAssay (EPA / NIEHS).
Inconclusive results are not listed. The source made the active and inactive calls. How the source made its calls, unless noted: active means hit-call score of the fitted dose curve at least 0.9, where 1 is the maximum; inconclusive means response in the unintended direction; inactive means score below 0.9.

Legend:
[1] = Tanguay_ZF_120hpf_PFIN_legacy: (Legacy) Oregon State University Tanguay Lab 120 Hour Post-fertilization zebrafish Assay for Pectoral Fin Malformation (AID 2283648);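 further: each larva judged yes or no for fin defect by brightfield with dead larvae skipped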
In short: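 Pectoral fin malformation was recorded as a binary endpoint at 120 hpf in wild-type Tropical 5D larvae, which had been dechorionated and exposed statically from 6 hpf at 28C in 0.64% DMSO. Dead embryos were excluded.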

[2] = Tanguay_ZF_120hpf_CFIN_legacy: (Legacy) Oregon State University Tanguay Lab 120 Hour Post-fertilization zebrafish Assay for Caudal Fin Malformation (AID 2283649)
In short: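 Binary presence or absence of caudal fin malformation at 120 hpf, read by brightfield microscopy, with DMSO as baseline. Larvae came from 5D wild-type embryos exposed statically from 6 hpf at 28C after pronase dechorionation.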

[3] = Tanguay_ZF_120hpf_PIG_legacy: (Legacy) Oregon State University Tanguay Lab 120 Hour Post-fertilization zebrafish Assay for Pigmentation Malformation (AID 2283650)
In short: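 Pigment malformation recorded as a binary call at 120 hpf in zebrafish (Tropical 5D) exposed singly from 6 hpf after pronase dechorionation. Static, sealed, 28C exposure, 0.64% DMSO; mortality excludes scoring; positive-direction fit against DMSO.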

[4] = Tanguay_ZF_120hpf_CIRC_legacy: (Legacy) Oregon State University Tanguay Lab 120 Hour Post-fertilization zebrafish Assay for Circulatory Malformation (AID 2283651)
In short: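 Embryos are dechorionated at 4 hpf, plated one per well at 6 hpf, then held under static exposure at 28C until 120 hpf. Malformations are recorded as binary calls; mortality excludes other endpoints.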

[5] = Tanguay_ZF_120hpf_SWIM_legacy: (Legacy) Oregon State University Tanguay Lab 120 Hour Post-fertilization zebrafish Assay for Swim Bladder Malformation (AID 2283654);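 further: swim bladder malformation in each larva scored yes or no under brightfield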
In short: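 Scoring is binary for swim bladder defects at 120 hpf, by brightfield inspection of zebrafish larvae. Embryos were exposed singly from 6 hpf after pronase dechorionation, at 28C with 0.64% DMSO; mortality excluded scoring.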

[6] = Tanguay_ZF_120hpf_TRUN_legacy: (Legacy) Oregon State University Tanguay Lab 120 Hour Post-fertilization zebrafish Assay for Truncated Body (AID 2283655)
In short: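 Truncated body is recorded as a binary endpoint at 120 hpf by brightfield imaging of wild-type 5D larvae. Exposure runs statically from 6 hpf at 28C with 0.64% DMSO; embryos dying earlier are not scored.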

[7] = tested on: Thyroperoxidase (TPO), gene 54314; experiment: CCTE_Simmons_AUR_rTPO: CCTE's Amplex UltraRed Assay for Thyroperoxidase (TPO) Inhibition, Simmons Lab (AID 2283662);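 further: potency for loss of signal meaning inhibition of peroxidase activity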
In short: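 Rat thyroid microsomes (5 ug protein) were incubated with test compound (8 concentrations, 5 nM–87.5 uM final, 0.5% DMSO), 25 uM Amplex UltraRed and 300 uM H2O2 in 200 mM phosphate buffer for 30 min at 37C in the dark; fluorescence read at 544/590 nm.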

[8] = CCTE_Simmons_CellTiterGLO_HEK293T: Viability Assessment in CCTE's Assays for Thyroperoxidase (TPO) Inhibition, Simmons Lab (AID 2283665);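 further: cells exposed to compound for 24 h before readout; actives reduce ATP signal below DMSO vehicle meaning cytotoxicity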
In short: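 Cells were seeded overnight, then exposed to an eight-point series up to 87.5 uM final for 24 hours. CellTiter-Glo reagent was added and luminescence read after 20 min, giving ATP-based viability versus DMSO.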

[9] = Tanguay_ZF_120hpf_TR_legacy: (Legacy) Oregon State University Tanguay Lab 120 Hour Post-fertilization zebrafish Assay for Touch Response (AID 2283667)
In short: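 Binary touch-response endpoint in larvae at 120 hpf after static waterborne exposure from embryo stage (28°C, 0.64% DMSO vehicle, 5 uM trimethyltin chloride as positive control); embryos dead at 24 or 120 hpf excluded; fitted as gain versus DMSO.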

[10] = Tanguay_ZF_120hpf_JAW_legacy: (Legacy) Oregon State University Tanguay Lab 120 Hour Post-fertilization zebrafish Assay for Jaw Malformation (AID 2283638)
In short: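 Steps: dechorionate 4 hpf embryos (pronase); plate 1/well at 6 hpf; add test chemical, 0.64% DMSO final; seal, cover, hold at 28C statically to 120 hpf; score jaw defect presence/absence microscopically. Dead embryos not scored.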

[11] = Tanguay_ZF_120hpf_OTIC_legacy: (Legacy) Oregon State University Tanguay Lab 120 Hour Post-fertilization zebrafish Assay for Otic Vesicle Malformation (AID 2283639)
In short: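 Statically exposed wild-type 5D zebrafish embryos, kept sealed and dark at 28C through 120 hours post fertilization, were examined by brightfield microscopy for otic vesicle defects. Responses were recorded as present or absent and analysed relative to DMSO.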

[12] = Tanguay_ZF_120hpf_BRAI_legacy: (Legacy) Oregon State University Tanguay Lab 120 Hour Post-fertilization zebrafish Assay for Brain Malformation (AID 2283641)
In short: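 Wild-type 5D larvae, static waterborne exposure to 120 hpf, 28C, 0.64% v/v DMSO. Brightfield scoring of brain defects, binary; dead embryos excluded. Positive ctrl 5uM trimethyltin chloride.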

[13] = Tanguay_ZF_120hpf_SOMI_legacy: (Legacy) Oregon State University Tanguay Lab 120 Hour Post-fertilization zebrafish Assay for Somite Malformation (AID 2283647)
In short: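 Read-out: presence or absence of somite malformation in 120 hpf larvae, gain-of-signal relative to DMSO baseline. Embryos lacked chorion (pronase, 4 hpf) and were exposed statically from 6 hpf at 28C; dead larvae not scored.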

[14] = Tanguay_ZF_120hpf_NC_legacy: (Legacy) Oregon State University Tanguay Lab 120 Hour Post-fertilization zebrafish Assay for Notochord and Tail Malformation (AID 2283656)
In short: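 Binary scoring of notochord distortion by brightfield microscopy; embryos dying were not scored. Wild-type Tropical 5D embryos, chorion removed, exposed singly and statically from 6 to 120 hpf, 28C, sealed, 0.64% DMSO.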

[15] = read-out: kallikrein-3 (KLK3), KLK3 (gene 354); experiment: LTEA_HepaRG_KLK3: Life Technologies and Expression Analysis (LTEA) Assay for kallikrein-3 (KLK3) using HepaRG (AID 2283652; active means hit-call score of the fitted dose curve at least 0.9, where 1 is the maximum; inactive means score below 0.9); conditions: mRNA level, 48 h; actives raise or lower the signal
In short: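 KLK3 transcript levels were measured by TaqMan qRT-PCR with normalisation to three housekeeping genes. HepaRG cultures received chemicals for 48 h at up to 100 uM (half-log, 8 points, 0.5% DMSO vehicle), fitted in both directions against DMSO.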

[16] = read-out: solute carrier (SLC22A6), SLC22A6 (gene 9356); experiment: LTEA_HepaRG_SLC22A6: Life Technologies and Expression Analysis (LTEA) Assay for solute carrier (SLC22A6) using HepaRG (AID 2283653; active means hit-call score of the fitted dose curve at least 0.9, where 1 is the maximum; inactive means score below 0.9); conditions: mRNA level, 48 h; actives raise or lower the signal
In short: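 Read-out is SLC22A6 transcript level by qRT-PCR, normalised to three housekeeping genes and fitted for gain or loss relative to 0.5% DMSO vehicle. Human HepaRG cells received chemicals at up to 100 uM for 48 h.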

[17] = read-out: solute carrier (SLC10A1), SLC10A1 (gene 6554); experiment: LTEA_HepaRG_SLC10A1: Life Technologies and Expression Analysis (LTEA) Assay for solute carrier (SLC10A1) using HepaRG (AID 2283657; active means hit-call score of the fitted dose curve at least 0.9, where 1 is the maximum; inactive means score below 0.9); conditions: mRNA level, 48 h; actives raise or lower the signal
In short: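 SLC10A1 transcript measured by TaqMan qRT-PCR, housekeeping-normalised, after 48 h chemical treatment of human HepaRG cells. Eight concentrations (half-log, max 100 uM, 0.5% DMSO vehicle) in duplicate; fitted bidirectionally against DMSO baseline.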

[18] = read-out: matrix metalloproteinase-1 (MMP1), MMP1 (gene 4312); experiment: LTEA_HepaRG_MMP1: Life Technologies and Expression Analysis (LTEA) Assay for matrix metalloproteinase-1 (MMP1) using HepaRG (AID 2283658; active means hit-call score of the fitted dose curve at least 0.9, where 1 is the maximum; inactive means score below 0.9); conditions: mRNA level, 48 h; actives raise or lower the signal
In short: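 HepaRG, ~100,000 cells/well, 48 h pre-culture; serum-free induction medium; test chemical 8 conc (max 100 uM, half-log), duplicate, 48 h; 0.5% DMSO; qRT-PCR MMP1, housekeeping-normalized; gain/loss fit vs DMSO.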

[19] = read-out: Cytochrome P450 (CYP24A1_1), CYP24A1 (gene 1591); experiment: LTEA_HepaRG_CYP24A1_1: Life Technologies and Expression Analysis (LTEA) Assay for Cytochrome P450 (CYP24A1_1) using HepaRG (AID 2283671; active means hit-call score of the fitted dose curve at least 0.9, where 1 is the maximum; inactive means score below 0.9); conditions: mRNA level, 48 h; actives raise or lower the signal
In short: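 Differentiated human HepaRG cells were exposed in duplicate for 48 h in serum-free induction medium to eight concentrations (top 100 uM, half-log steps, 0.5% DMSO). CYP24A1 mRNA was quantified by TaqMan qRT-PCR, normalized to ACTB, GAPDH and POLR2A, and fitted bidirectionally versus DMSO.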

Row | SMILES | outcome [1] | outcome [2] | outcome [3] | outcome [4] | outcome [5] | outcome [6] | AC50 [7] | AC50 [8] | outcome [9] | outcome [10] | outcome [11] | outcome [12] | outcome [13] | outcome [14] | outcome [15] | outcome [16] | outcome [17] | outcome [18] | outcome [19]
1 | CN(C)c1ccc(C(=C2C=CC(=[N+](C)C)C=C2)c2ccc(N(C)C)cc2)cc1 | inactive | inactive | inactive | inactive | inactive | inactive | 15.9 µM (active) | 0.955 µM (active) | inactive | – | – | – | – | – | – | – | – | – | –
2 | COc1cccc([C@H](O)C2CCN(CCc3ccc(F)cc3)CC2)c1OC | – | inactive | – | – | – | – | – | – | inactive | inactive | inactive | inactive | inactive | inactive | – | – | – | – | –
3 | CC(C)(C)c1cc(/C=C2\SC(N)=NC2=O)cc(C(C)(C)C)c1O | inactive | inactive | inactive | – | inactive | inactive | 5.18 µM (active) | 8.58 µM (active) | – | inactive | inactive | inactive | inactive | – | – | – | – | – | –
4 | Cc1ccc2oc(CN(Cc3ccccc3)C(=O)Nc3c(F)cc(F)cc3F)c(-c3ccc(Cl)cc3)c2c1 | – | inactive | inactive | inactive | – | – | – | – | inactive | inactive | inactive | inactive | inactive | inactive | – | – | – | – | –
5 | CCN(Cc1cccnc1)C(=O)c1cccc(Cl)c1[C@]1(C)C(=O)N(Cc2ccc(OC)cc2OC)c2ccc(Cl)cc21 | inactive | inactive | inactive | – | inactive | – | – | – | inactive | inactive | inactive | inactive | inactive | inactive | – | – | – | – | –
6 | CC(C)(c1cc(Br)c(O)c(Br)c1)c1cc(Br)c(O)c(Br)c1 | – | inactive | inactive | inactive | – | – | 18.5 µM (active) | 14.7 µM (active) | inactive | inactive | inactive | inactive | – | inactive | – | – | – | – | –
7 | OCCO | inactive | inactive | inactive | inactive | inactive | inactive | – | – | – | inactive | – | inactive | – | inactive | – | – | – | – | –
8 | CCCOC(=O)c1cc(O)c(O)c(O)c1 | inactive | – | inactive | inactive | inactive | inactive | 0.772 µM (active) | 22.6 µM (active) | inactive | inactive | inactive | inactive | inactive | inactive | inactive | inactive | inactive | inactive | inactive
9 | Cc1cc(F)ccc1-c1cc(N2CC[C@@H](O)[C@H]2CO)ncc1N(C)C(=O)C(C)(C)c1cc(C(F)(F)F)cc(C(F)(F)F)c1 | – | inactive | inactive | inactive | inactive | – | – | – | – | inactive | inactive | – | inactive | inactive | – | – | – | – | –
10 | Cc1cc2c(cc1C(F)(F)F)N(C(=O)Nc1ccc(Oc3cccnc3C)nc1)CC2 | – | inactive | inactive | – | inactive | – | – | – | – | inactive | inactive | inactive | inactive | inactive | – | – | – | – | –
